CFTR F508del cor: CFTR F508del correction in bronchial cells. CFBE cells, YFP halide quenching; stimulated with forskolin plus potentiator P3; % fluorescence drop versus neutral controls. 0.36% of 350,000 active. activity (quench increase), % at 7.58 µM;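 active means mean added fluorescence quench of at least 8% versus neutral control, with both replicates also reaching 8%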;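 further: cells transiently co-express mutant CFTR-F508del with the halide-sensitive YFP; corrector assay measuring rescue of mutant channel to the surface after 24 h compound exposure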
Ecoli rRNA inh: inhibitors of bacterial rRNA selective over humanized ribosomes; E. coli WT GFP vs humanized-ribosome RFP mutants, fluorescence, 24 h; stronger effect = lower value; DMSO median 0, no signal -100; 1.6% of 350,000 active; GFP signal change (wild-type ribosome), % (concentration not given with the values);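 active means significant combined selectivity score with lowered wild-type GFP, culture density cut under 30%, mutant RFP and density less affected; inactive means any of these conditions unmet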
ERAP1 inh: ERAP1 (human) enzyme inhibition; recombinant ERAP1, Leu-AMC fluorescence, 60 min; 0.15% of 340,000 active; inhibition, % at 10.7 µM;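 active means mean replicate inhibition of at least 30%, or all replicates individually reaching that 30% level; inactive means mean below 30% and not every replicate reaching it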;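 further: 0% = neutral control wells and 100% = L-leucinethiol positive control wells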
Target sequence (Q9NZ08 whole entry, looked up): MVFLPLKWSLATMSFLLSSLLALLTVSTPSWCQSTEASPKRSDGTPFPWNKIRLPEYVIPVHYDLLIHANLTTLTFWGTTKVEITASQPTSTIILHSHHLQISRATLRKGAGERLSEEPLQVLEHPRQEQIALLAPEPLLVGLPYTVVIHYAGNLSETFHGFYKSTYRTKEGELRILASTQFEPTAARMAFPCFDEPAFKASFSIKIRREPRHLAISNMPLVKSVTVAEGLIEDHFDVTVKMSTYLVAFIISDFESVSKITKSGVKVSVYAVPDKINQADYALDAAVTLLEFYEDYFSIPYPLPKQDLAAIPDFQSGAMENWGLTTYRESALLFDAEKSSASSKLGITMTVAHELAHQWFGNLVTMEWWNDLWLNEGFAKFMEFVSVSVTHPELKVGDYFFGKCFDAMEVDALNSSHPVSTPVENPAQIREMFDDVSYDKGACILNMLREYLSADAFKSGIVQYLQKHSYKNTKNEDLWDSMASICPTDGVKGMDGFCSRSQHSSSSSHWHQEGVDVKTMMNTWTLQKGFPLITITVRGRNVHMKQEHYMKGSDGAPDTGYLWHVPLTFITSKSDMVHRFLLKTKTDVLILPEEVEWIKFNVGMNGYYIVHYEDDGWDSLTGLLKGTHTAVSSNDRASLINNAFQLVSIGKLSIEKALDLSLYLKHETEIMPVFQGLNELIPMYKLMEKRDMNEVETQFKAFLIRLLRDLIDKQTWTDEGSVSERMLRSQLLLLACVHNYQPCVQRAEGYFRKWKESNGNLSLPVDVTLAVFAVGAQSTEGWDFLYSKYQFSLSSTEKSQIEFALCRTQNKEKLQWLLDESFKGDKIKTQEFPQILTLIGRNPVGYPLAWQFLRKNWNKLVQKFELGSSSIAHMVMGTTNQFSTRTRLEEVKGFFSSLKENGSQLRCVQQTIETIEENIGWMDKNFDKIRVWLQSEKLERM
ARNT-TACC3 inh: disruptors of human ARNT/TACC3 interaction | Q9Y6A5 | 0.66% of 390,000 active | AlphaScreen His-ARNT PAS-B/GST-TACC3 binding, luminescence; TACC3 fragment carries E629A point mutation | inhibition, % at 9.99 µM;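 active means mean inhibition of replicates at least 50% and at least half of replicates each reaching 50%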;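 further: 0% = complete ARNT plus TACC3 wells and 100% = ARNT alone without TACC3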
PvdQ acylase: P. aeruginosa PvdQ acylase inhibition. purified PvdQ acylase, fluorescence plate reader. inhibition, % at 10 µM. 0.063% of 340,000 active; in the data active means inhibition above about 30%, passing the limit was not always enough;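 further: 0% = vehicle neutral wells and 100% = reference inhibitor wells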
Numbers without * were called inactive; nt = no result shown; + = active, no number. In the library only some 2.1% were active in any assay of this set; here they are far more common.

SMILES	CFTR F508del cor	Ecoli rRNA inh	ERAP1 inh	ARNT-TACC3 inh	PvdQ acylase
O=C(CN1C(=O)NC(c2ccccc2)(c2ccccc2)C1=O)NCc1cccs1	2	-36*	-5	-8	-16
COc1ccc(S(=O)(=O)Nc2ccccc2C)cc1	nt	nt	nt	4	15
NC(=O)c1ccnc2c(O)cccc12	2	0	-2	73*	-4
Cc1nnc(SCC(=O)NNC(=O)CC#N)[nH]c1=O	nt	nt	-3	48*	-11
COc1ccc(NC(=O)N2CCCCN3[C@H](CO)[C@H](c4ccc(C#CCC(C)C)cc4)[C@@H]3C2)cc1	-1	-2	nt	3	nt
CCC(=O)N(C)CCc1cc2c(c(OC)c1/C=N/NC(=O)c1ccncc1)OCO2	-3	8	nt	4	-12
c1ccc(CSc2nnc(Cc3ccccc3)o2)cc1	2	-31*	0	-8	3
O=C(Cc1ccc(Cl)cc1)N1CCc2ccccc2C1	2	-28*	0	-2	-8
COc1ccc(S(=O)(=O)N2c3ccc(F)cc3CCC2C)cc1 (stereo not given)	nt	-28*	3	-1	-3
O=[N+]([O-])c1ccc(N2CCN(c3ccc([N+](=O)[O-])cc3CO)CC2)c(CO)c1	-1	-7	-4	-4	-12
Cn1nnnc1SCc1nc2scc(-c3ccccc3)c2c(=O)[nH]1	2	-14	-2	-18	-6
CCC(=O)N1[C@H](CN(CC)C(C)=O)[C@@H](c2ccc(-c3ccccc3)cc2)[C@@H]1CO	8.9*	-3	nt	-10	nt
COc1cc(C2C(C#N)=C(N)Oc3n[nH]c(C)c32)cc2c1OCO2 (stereo not given)	nt	nt	nt	12	1
COc1ccc(NC(=O)Nc2c(O)ccc3ccccc23)cc1	-1	-26*	-4	4	8
CCOc1ccc(-c2nc(-c3cccs3)c(CC(=O)O)s2)cc1OC	0	-19*	-8	11	-9
COc1ccc(CNS(=O)(=O)c2ccc3c(c2)NC(=O)C(C)S3)cc1 (stereo not given)	-2	-19*	6	-14	-3
Cc1ccc(S(=O)(=O)Nc2cccc3c2O[C@@H](CN(C)S(=O)(=O)c2cccs2)[C@@H](C)CN([C@H](C)CO)C3=O)cc1	1	-5	0	-1	nt
CN(C(=O)CCn1c(=S)oc2ccccc21)c1ccc(F)cc1	3	-1	-7	nt	36*
CC(Sc1nc2ccccc2c(=O)n1C)C(=O)Nc1ccc2c(c1)OCCO2 (stereo not given)	25*	1	4	-3	3
Cc1ccc(S(=O)(=O)N2CCN(Cc3ccco3)CC2)cc1C	-10	-6	-2	3	-6
Cc1cccc(NC(=O)NNC(=O)c2ccccn2)c1	4	10	-1	48*	2
CCOc1ccccc1C1C2=C(COC2=O)Nc2cc3c(cc21)OCO3 (stereo not given)	5	-24*	-3	1	-14
COc1ccc(-c2oc3ccc(-c4cc(OC)c(OC)c(OC)c4)cc3c2C#Cc2ccccn2)cc1	8.8*	3	8	-7	-5
COC(=O)c1scc(C#N)c1N/N=C(\C#N)S(=O)(=O)c1ccc(Cl)cc1	-3	2	6	7	-3
COc1ccc(CC(=O)OC(C)C(=O)c2ccc(C)cc2)cc1 (stereo not given)	2	-30*	0	-15	-3
SMILES	CFTR F508del cor	Ecoli rRNA inh	ERAP1 inh	ARNT-TACC3 inh	PvdQ acylase
COc1ccc(NC(=O)c2nc(C)c(C3(C)CC(c4ccccc4)=NO3)s2)cc1 (stereo not given)	14*	-2	-3	0	-7
Cc1occc1C(=O)NNC(=S)Nc1cccc([N+](=O)[O-])c1	nt	-19*	1	15	1
C/C(=N\NC(=O)COc1ccccc1-c1ccccc1)c1ccccn1	-3	-49*	4	8.8*	-5
CN1CCN(c2ccc(NC(=O)c3ccc([N+](=O)[O-])o3)cc2Cl)CC1	0	-36	-2	2	-7
C#CCOCCOCCOCCNc1nc(N2CCN(C(=O)[C@H](CCCCN)n3cc([C@@H](N)C(C)CC)nn3)CC2)nc(N2CCN(C(=O)[C@H](Cc3ccc(O)cc3)n3cc([C@@H](N)CC(C)C)nn3)CC2)n1 (stereo not given in full)	-2	15	-10	30*	-15
C[C@@H]1CCCCO[C@H](CN(C)S(=O)(=O)c2ccc(F)cc2)[C@@H](C)CN([C@H](C)CO)C(=O)c2cc(NC(=O)Nc3cccc4ccccc34)ccc2O1	0	6	0	7	nt
CC(Nc1ccc(F)cc1)=[N+](C)CCNS(=O)(=O)c1ccc(Cl)cc1	-3	2	39*	-2	8
COc1ccc2c3c(cccc13)C(=O)CC2	12*	82	3	16	11
C/C=C/c1ccc([C@H]2[C@@H](CO)N(C(=O)COC)[C@@H]2CNC(=O)C2CCC2)cc1	1	1	0	nt	nt
CSc1ncnc2c1ncn2CCCNCc1ccccc1	3	11	0	nt	nt
CCn1c(-c2cc(-c3ccccc3)sc2N)n[nH]c1=S	1	-30	nt	5	-12
COc1cc(CN2CC(=O)N(c3ccccc3Cl)C2=S)cc(OC)c1OC	5	-18*	-3	2	-2
O=C(CCN1CCCCC1)NCC[C@@H]1CC[C@H](NC(=O)c2ccc(F)cc2)[C@H](CO)O1	-1	-1	-1	-14	nt
CCN(CC)C(=O)CSc1nnc(-c2cnccn2)n1-c1ccccc1	nt	nt	nt	-1	0
O=S(=O)(c1ccccc1)N1CCN=C1SCc1cccc(Cl)c1	nt	-23*	-1	-2	-5
CC(=O)c1ccc(NC(=O)Nc2ccc(S(=O)(=O)N3CCCC3)cc2)cc1	4	-28*	0	nt	15
CC(C)C#Cc1cnc2c(c1)C(=O)N([C@@H](C)CO)C[C@H](C)[C@@H](CN(C)C(=O)c1ccccn1)O2	-1	0	0	-5	nt
CCN(Cc1ccccc1)S(=O)(=O)c1ccc2c(c1)NC(=O)CC(=O)N2	-1	5	-2	-11	25
Cc1ccc(NC(=O)CNCc2cccs2)c(Br)c1	-2	-27*	1	-7	-13
Cc1nnc2sc(SCC(=O)Nc3nccs3)nn2c1=O	nt	nt	nt	76*	-12
C[C@H]1CCCCO[C@H](CN(C)CC2CCCCC2)[C@@H](C)CN([C@@H](C)CO)C(=O)c2cc(NS(=O)(=O)c3cn(C)cn3)ccc2O1	1	6	-1	0	nt
Cc1ccc(S(=O)(=O)Nc2ccc3c(c2)C(=O)N([C@H](C)CO)C[C@H](C)[C@H](CN(C)S(=O)(=O)c2ccc(F)cc2)OCCCC[C@H](C)O3)cc1	3	-4	-11	21	nt
CCOC(=O)C1=C(C)NC2=C(C(=O)CCC2)C1c1ccc(N(C)C)cc1 (stereo not given)	nt	nt	nt	+	-3
COCC(C)n1c(SCC(=O)N2CC(=O)Nc3ccccc32)nc2ccccc2c1=O (stereo not given)	15*	-4	4	3	-14
Cc1ccc(S(=O)(=O)Nc2nncs2)cc1	nt	nt	nt	-12	12
C[C@@H]1CN([C@@H](C)CO)S(=O)(=O)c2ccc(C3=CCCC3)cc2O[C@H]1CN(C)C(=O)c1cnccn1	1	-5	-2	6	nt
CC[n+]1c(C)cc(C)n1-c1ccccc1	0	9	102*	-36	-14
CCCNC(=O)C[C@H]1CC[C@H]2[C@@H](COc3ccc(NC(=O)C4CCOCC4)cc3C(=O)N2C)O1	-1	6	-1	nt	nt
Cc1cc(C(=O)Nc2cccc3c2O[C@@H](CN(C)Cc2ccc(C(=O)Nc4ccccc4N)cc2)[C@@H](C)CN([C@@H](C)CO)C3=O)n(C)n1	4	-1	-3	2	nt
CCN(c1ccccc1)S(=O)(=O)c1cc(C(=O)Nc2ccc(Br)cc2)ccc1F	nt	nt	nt	3	5

Assay outcomes deposited in PubChem by Broad Institute.
